Measurements reported in PubChem BioAssay (NCATS).
Inconclusive results are not listed. Active and inactive are the calls of the source. Unless noted, how the calls were made is not given here.

Key:
[1] = qHTS profiling of the MIPE4 collection as inhibitors of Plasmodium falciparum (3D7) proliferation (AID 743344);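 further: scaled between DMSO vehicle wells and 0.29 µM artemisinin as full inhibition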; conditions: P. falciparum 3D7 in erythrocytes, SYBR Green DNA fluorescence, 72 h; at 5.51 µM (top of the series) unless noted
In short: (§1)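 Parasite DNA was quantified by SYBR Green I fluorescence (ex 485, em 535 nm) after overnight lysis in saponin/Triton buffer at room temperature. Cultures at 0.3% parasitemia and 2.5% hematocrit were first exposed to compound for 72 h at 37 C; signals were normalised to artemisinin (0.29 uM) and vehicle wells.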

[2] = qHTS profiling of the MIPE4 collection as inhibitors of Plasmodium falciparum (DD2) proliferation (AID 743345); conditions: P. falciparum Dd2 in erythrocytes, SYBR Green DNA, 72 h; at 5.51 µM (top of the series) unless noted
In short: as §1

[3] = qHTS profiling of the MIPE4 collection as inhibitors of Plasmodium falciparum (DD2) proliferation (Rep 2) (AID 743346); conditions: P. falciparum Dd2 in erythrocytes, SYBR Green DNA, 72 h; at 5.51 µM (top of the series) unless noted
In short: as §1

[4] = qHTS profiling of the MIPE4 collection as inhibitors of Plasmodium falciparum (HB3) proliferation (AID 743347);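 further: plate controls were DMSO vehicle wells for no effect and artemisinin wells for full effect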; conditions: P. falciparum HB3 in erythrocytes, SYBR Green DNA, 72 h; at 5.51 µM (top of the series) unless noted
In short: as §1

[5] = molecular target: Glutathione peroxidase 1 (Homo sapiens) (UniProt P07203); assay: Primary qHTS Assay for Inhibitors of Recombinant Selenoprotein Glutathione Peroxidase 1 (GPX1) (AID 1845191; active means well fitted inhibition curve with a large enough effect; further: on the % scale 0 is the no-effect control and ±100 the full control effect; nearly all actives have a fitted effect of over 65% in size); conditions: outcome: dose series up to 48.8 µM unless noted
Glutathione peroxidase 1 (Homo sapiens), sequence (P07203 whole entry, looked up): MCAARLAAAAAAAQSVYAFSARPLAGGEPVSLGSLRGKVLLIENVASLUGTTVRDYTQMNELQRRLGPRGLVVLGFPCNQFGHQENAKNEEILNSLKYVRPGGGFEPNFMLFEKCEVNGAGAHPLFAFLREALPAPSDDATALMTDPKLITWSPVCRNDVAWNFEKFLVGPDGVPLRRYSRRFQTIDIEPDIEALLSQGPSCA
In short: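 GR-coupled readout: NADPH consumption tracked by fluorescence, ex 340/em 450 nm, at t=0 and after 15 min at RT. Final mix 10 nM GPX1, 1 mM GSH, 0.5 mM CHP, 0.5 mM NADPH, 100 nM GR, 0.01% BSA, following 30 min enzyme–compound preincubation.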

[6] = molecular target: Phospholipid hydroperoxide glutathione peroxidase GPX4 (Homo sapiens) (UniProt P36969); assay: Primary qHTS Assay for Inhibitors of Recombinant Selenoprotein Glutathione Peroxidase 4 (GPX4) (AID 1845192; active means well fitted inhibition curve with a large enough effect; further: nearly all actives have a fitted effect of over 65% in size); conditions: outcome: dose series up to 50 µM unless noted
Phospholipid hydroperoxide glutathione peroxidase GPX4 (Homo sapiens), sequence (P36969 whole entry, looked up): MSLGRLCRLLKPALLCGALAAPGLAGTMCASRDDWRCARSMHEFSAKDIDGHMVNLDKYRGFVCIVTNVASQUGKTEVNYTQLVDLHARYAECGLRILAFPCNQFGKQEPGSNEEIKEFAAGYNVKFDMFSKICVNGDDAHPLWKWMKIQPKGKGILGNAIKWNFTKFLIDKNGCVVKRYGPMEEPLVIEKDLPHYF
In short: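 Steps: GPX4 plus compound, 30 min RT; add GR/GSH/NADPH master mix; start with cumene hydroperoxide; read 340/450 nm fluorescence at 0 and 15 min. Finals were 200 nM GPX4, 1 mM GSH, 0.5 mM CHP, 0.5 mM NADPH, 100 nM GR.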

SMILES	parasite growth, % of DMSO control [1]	parasite growth remaining, % of DMSO control (lower = more inhibition) [2]	parasite growth, % of control (lower = inhibition) [3]	growth, % of control [4]	activity, negative = inhibition [5]	outcome [5]	outcome [6]
NC[C@@H]1O[C@H](O[C@H]2[C@H](O)[C@H](O[C@H]3[C@@H](O)[C@H](N)C[C@H](N)[C@H]3O[C@H]3O[C@H](CN)[C@H](O)[C@H](O)[C@H]3N)O[C@@H]2CO)[C@@H](N)[C@@H](O)[C@@H]1O	98.8%	101%	77.1%	77.3%	-26.7% [at 4.49 µM] (inactive)		
CCC(=O)O[C@@H]1CC(=O)O[C@H](C)C/C=C/C=C/[C@@H](O)[C@H](C)C[C@H](CC=O)[C@H](OC2O[C@H](C)[C@@H](O[C@H]3C[C@@](C)(O)[C@@H](OC(=O)CC)[C@H](C)O3)[C@H](N(C)C)[C@H]2O)[C@H]1OC (some centres not stated)						inactive	inactive
